Measurements taken from PubChem BioAssay AID1159580 (chemical genetic matrix, 2015).
The whole screen tested about 5,500 compounds, of which about 2,000 (36%) were called active. Inconclusive results (about 18%) are left out. Cut-off read from the data, not from the text of the source: active = normalized growth mostly below about 0.91 (no sharp cut-off); inconclusive = no clear call, values can overlap the other calls; inactive = mostly above about 0.92. Some of the results follow.

Assay: chemical genetic growth profiling, strain panel (AID 1159580);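 note: tested at 20 µM; growth read once vehicle control cultures reached saturation at 30 °C; 1 = growth at the plate median or of vehicle wells; lower values mean less growth of the strain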
Settings: growth OD

Measured: normalized growth

COc1cc(OC)c2ccc(=O)oc2c1
inactive: S. cerevisiae deletion strains, locus YJR075W, strain HOC1, stronger effect = lower value 1.01 | S. cerevisiae deletion strains, locus YKL009W, strain mrt4, stronger effect = lower value 0.966 | S. cerevisiae deletion strains, locus YKL068W, stronger effect = lower value 1.01 | S. cerevisiae deletion strains, locus YKL085W, strain MDH1 (second series), stronger effect = lower value 1.01 | S. cerevisiae deletion strains, locus YKL085W, strain MDH1, stronger effect = lower value 1.01 | S. cerevisiae deletion strains, locus YKL160W, strain elf1, stronger effect = lower value 0.977 | S. cerevisiae deletion strains, locus YKL190W, strain CNB1, stronger effect = lower value 1.01 | S. cerevisiae deletion strains, locus YKR001C, strain vps1, stronger effect = lower value 0.945 | S. cerevisiae deletion strains, locus YKR026C, strain gcn3, stronger effect = lower value 0.962 | S. cerevisiae deletion strains, locus YKR091W, strain srl3, stronger effect = lower value 0.99 | S. cerevisiae deletion strains, locus YLL001W, strain dnm1, stronger effect = lower value 0.94 | S. cerevisiae deletion strains, locus YLL026W, stronger effect = lower value 0.973 | S. cerevisiae deletion strains, locus YLL041C, strain sdh2, stronger effect = lower value 0.979 | S. cerevisiae deletion strains, locus YLR027C, strain aat2, stronger effect = lower value 0.977 | S. cerevisiae deletion strains, locus YLR039C, strain RIC1, stronger effect = lower value 0.974 | S. cerevisiae deletion strains, locus YLR058C, strain SHM2, stronger effect = lower value 1.01 | S. cerevisiae deletion strains, locus YLR102C, strain apc9, stronger effect = lower value 1.01 | S. cerevisiae deletion strains, locus YLR113W, strain HOG1, stronger effect = lower value 1.02 | S. cerevisiae deletion strains, locus YLR221C, strain rsa3, stronger effect = lower value 0.97 | S. cerevisiae deletion strains, locus YLR258W, strain gsy2, stronger effect = lower value 0.952 | S. cerevisiae deletion strains, locus YLR262C, strain YPT6 (second series), stronger effect = lower value 0.97 | S. cerevisiae deletion strains, locus YLR262C, strain YPT6, stronger effect = lower value 0.992 | S. cerevisiae deletion strains, locus YLR268W, strain sec22, stronger effect = lower value 1.01 | S. cerevisiae deletion strains, locus YLR320W, strain mms22, stronger effect = lower value 0.897 | S. cerevisiae deletion strains, locus YLR330W, strain CHS5, stronger effect = lower value 1 | S. cerevisiae deletion strains, locus YLR342W, strain FKS1 (second series), stronger effect = lower value 1.03 | S. cerevisiae deletion strains, locus YLR342W, strain FKS1, stronger effect = lower value 0.976 | S. cerevisiae deletion strains, locus YLR357W, strain rsc2, stronger effect = lower value 1.05 | S. cerevisiae deletion strains, locus YLR370C, strain arc18, stronger effect = lower value 0.981 | S. cerevisiae deletion strains, locus YLR371W, strain rom2, stronger effect = lower value 1.01 | S. cerevisiae deletion strains, locus YLR384C, strain iki3, stronger effect = lower value 0.975 | S. cerevisiae deletion strains, locus YLR418C, strain cdc73, stronger effect = lower value 1.01 | S. cerevisiae deletion strains, locus YML016C, strain PPZ1, stronger effect = lower value 1 | S. cerevisiae deletion strains, locus YML032C, strain rad52, stronger effect = lower value 0.982 | S. cerevisiae deletion strains, locus YML120C, strain ndi1, stronger effect = lower value 0.954 | S. cerevisiae deletion strains, locus YML124C, strain tub3, stronger effect = lower value 1.01 | S. cerevisiae deletion strains, locus YMR058W, strain fet3, stronger effect = lower value 0.957 | S. cerevisiae deletion strains, locus YMR078C, strain ctf18, stronger effect = lower value 0.996 | S. cerevisiae deletion strains, locus YMR125W, strain sto1, stronger effect = lower value 0.993 | S. cerevisiae deletion strains, locus YMR129W, stronger effect = lower value 0.988 | S. cerevisiae deletion strains, locus YMR205C, strain PFK2, stronger effect = lower value 0.97 | S. cerevisiae deletion strains, locus YMR223W, strain ubp8, stronger effect = lower value 0.976 | S. cerevisiae deletion strains, locus YMR231W, strain pep5, stronger effect = lower value 0.965 | S. cerevisiae deletion strains, locus YMR263W, strain SAP30, stronger effect = lower value 0.992 | S. cerevisiae deletion strains, locus YMR307W, strain GAS1, stronger effect = lower value 1.02 | S. cerevisiae deletion strains, locus YNL067W, strain RPL9B, stronger effect = lower value 0.989 | S. cerevisiae deletion strains, locus YNL071W, strain lat1, stronger effect = lower value 0.953 | S. cerevisiae deletion strains, locus YNL128W, strain TEP1, stronger effect = lower value 1.01 | S. cerevisiae deletion strains, locus YNL153C, strain GIM3, stronger effect = lower value 1.01 | S. cerevisiae deletion strains, locus YNL183C, strain NPR1, stronger effect = lower value 0.946 | S. cerevisiae deletion strains, locus YNL209W, strain ssb2, stronger effect = lower value 0.98 | S. cerevisiae deletion strains, locus YNL233W, strain BNI4, stronger effect = lower value 1 | S. cerevisiae deletion strains, locus YNL250W, strain rad50, stronger effect = lower value 0.992 | S. cerevisiae deletion strains, locus YNL271C, strain bni1, stronger effect = lower value 0.99 | S. cerevisiae deletion strains, locus YNL298W, strain CLA4, stronger effect = lower value 0.973 | S. cerevisiae deletion strains, locus YNL307C, strain MCK1, stronger effect = lower value 0.988 | S. cerevisiae deletion strains, locus YNL322C, strain KRE1 (second series), stronger effect = lower value 0.992 | S. cerevisiae deletion strains, locus YNL322C, strain KRE1, stronger effect = lower value 1 | S. cerevisiae deletion strains, locus YNR049C, strain mso1, stronger effect = lower value 0.982 | S. cerevisiae deletion strains, locus YNR052C, strain pop2, stronger effect = lower value 0.989 | S. cerevisiae deletion strains, locus YOL006C, strain TOP1, stronger effect = lower value 0.921 | S. cerevisiae deletion strains, locus YOL012C, strain htz1 1.64 | S. cerevisiae deletion strains, locus YOL147C, strain pex11, stronger effect = lower value 1 | S. cerevisiae deletion strains, locus YOR001W, strain rrp6, stronger effect = lower value 0.963 | S. cerevisiae deletion strains, locus YOR061W, strain CKA2, stronger effect = lower value 1 | S. cerevisiae deletion strains, locus YOR069W, strain VPS5, stronger effect = lower value 1.01 | S. cerevisiae deletion strains, locus YOR070C, strain gyp1, stronger effect = lower value 0.964 | S. cerevisiae deletion strains, locus YOR080W, strain dia2, stronger effect = lower value 0.969 | S. cerevisiae deletion strains, locus YOR083W, strain WHI5, stronger effect = lower value 0.968 | S. cerevisiae deletion strains, locus YOR106W, strain vam3, stronger effect = lower value 0.95 | S. cerevisiae deletion strains, locus YOR136W, strain idh2, stronger effect = lower value 1.01 | S. cerevisiae deletion strains, locus YOR144C, strain elg1, stronger effect = lower value 1.01 | S. cerevisiae deletion strains, locus YOR184W, strain ser1, stronger effect = lower value 0.949 | S. cerevisiae deletion strains, locus YOR231W, strain MKK1, stronger effect = lower value 0.991 | S. cerevisiae deletion strains, locus YOR265W, strain rbl2, stronger effect = lower value 0.977 | S. cerevisiae deletion strains, locus YOR270C, strain vph1, stronger effect = lower value 0.814 | S. cerevisiae deletion strains, locus YOR290C, strain snf2, stronger effect = lower value 0.936 | S. cerevisiae deletion strains, locus YOR316C, strain cot1, stronger effect = lower value 0.998 | S. cerevisiae deletion strains, locus YPL051W, strain arl3, stronger effect = lower value 0.968 | S. cerevisiae deletion strains, locus YPL055C, strain LGE1, stronger effect = lower value 0.971 | S. cerevisiae deletion strains, locus YPL078C, strain atp4, stronger effect = lower value 0.957 | S. cerevisiae deletion strains, locus YPL106C, strain sse1, stronger effect = lower value 0.926 | S. cerevisiae deletion strains, locus YPL240C, strain hsp82, stronger effect = lower value 0.985 | S. cerevisiae deletion strains, locus YPL241C, strain CIN2, stronger effect = lower value 1 | S. cerevisiae deletion strains, locus YPL256C, strain CLN2, stronger effect = lower value 1.05 | S. cerevisiae deletion strains, locus YPR119W, strain clb2, stronger effect = lower value 1 | S. cerevisiae deletion strains, locus YPR141C, strain kar3, stronger effect = lower value 1 | S. cerevisiae deletion strains, locus YPR163C, strain tif3, stronger effect = lower value 1.01 | S. cerevisiae deletion strains, locus YPR167C, strain met16, stronger effect = lower value 0.995 | S. cerevisiae deletion strains, strain wtn01, stronger effect = lower value 1 | S. cerevisiae strains, strain wild type, stronger effect = lower value 1.01
active: S. cerevisiae deletion strains, locus YNL248C, strain rpa49, stronger effect = lower value 0.872
